{"source": "PubChem BioAssay AID489008", "about": "(National Center for Advancing Translational Sciences (NCATS), 2010)", "note": "Results filed as inconclusive are left out. Activity calls are given as the source filed them. Calls come from the whole dose curve; as a rule, active = well fitted inhibition curve with a large enough effect; inconclusive = small, poorly fitted or top-dose-only effect; inactive = flat fitted curve, though single readings scatter. Potency is the fitted concentration of half-maximal effect.", "data": [{"target": "Ferritin light chain (Equus caballus) (UniProt P02791)", "sequence (P02791 2-175 limits assumed)": "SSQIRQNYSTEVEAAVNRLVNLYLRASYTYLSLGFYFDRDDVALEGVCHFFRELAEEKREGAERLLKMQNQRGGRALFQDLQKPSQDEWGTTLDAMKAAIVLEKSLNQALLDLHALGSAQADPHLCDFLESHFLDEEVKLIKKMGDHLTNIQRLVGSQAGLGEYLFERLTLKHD", "experiment": "Confirmation Assay for Identification of Novel General Anesthetics; note: nearly all actives have a fitted effect of over 40% in size", "conditions": "apoferritin 1-aminoanthracene fluorescence displacement", "method_in_brief": "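Competitive displacement of profluorescent 1-aminoanthracene from 10 uM horse-spleen apoferritin in 50% saturated 1-AMA/PBS; 10 min RT, fluorescence Ex 380/Em 535. Normalized to free 1-AMA and complex; four-parameter Hill fit.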", "values": [{"smiles": "O=C1c2ccsc2SCCN1Cc1cccc(Cl)c1", "Potency": "15.8 µM (active)"}, {"smiles": "Cc1cccc(C(=O)N2CCCCCC2)c1", "Potency": "22.4 µM (active)"}, {"smiles": "COc1ccccc1CC(=O)N1CCCc2ccccc21", "Potency": "31.6 µM (active)"}, {"smiles": "O=C(OCC(=O)C12CC3CC(CC(C3)C1)C2)c1ccccn1", "Potency": "14.1 µM (active)"}, {"smiles": "CCN(CC)C(=S)SCC(=O)c1ccccc1", "Potency": "28.2 µM (active)"}, {"smiles": "O=c1cc(C23CC4CC(CC(C4)C2)C3)[nH][nH]1", "Potency": "12.6 µM (active)"}, {"smiles": "O=C(CSc1ccccn1)N1CCc2ccccc21", "Potency": "8.91 µM (active)"}, {"smiles": "O=C(Nc1nccs1)c1csc2c1CCCC2", "Potency": "8.91 µM (active)"}, {"smiles": "CCN(CC)c1cccc(OC2=NS(=O)(=O)c3ccccc32)c1", "Potency": "17.8 µM (active)"}, {"smiles": "C=Cc1ccc(Cn2nc(-c3ccc(C)cc3)ccc2=O)cc1", "Potency": "17.8 µM (active)"}, {"smiles": "O=C(CCNc1cccc(Cl)c1)c1cccs1", "Potency": "17.8 µM (active)"}, {"smiles": "COc1ccccc1C1SCCN1S(C)(=O)=O", "note": "(centres undefined)", "Potency": "20 µM (active)"}, {"smiles": "COc1cccc(NC(=O)N2CCCCCC2)c1", "Potency": "14.1 µM (active)"}, {"smiles": "O=C(COc1ccccc1Cl)N1CCCCCCC1", "Potency": "15.8 µM (active)"}, {"smiles": "Cc1ccc(-c2ccc(=O)n(CC(=O)NC(C)c3ccccc3)n2)cc1", "note": "(centres undefined)", "Potency": "20 µM (active)"}, {"smiles": "CC(C)(C)c1ccc(OCCC(=O)NC2=NCCS2)cc1", "Potency": "20 µM (active)"}, {"smiles": "Cc1ccc(NS(=O)(=O)N2CCOCC2)cc1Cl", "Potency": "12.6 µM (active)"}, {"smiles": "CC(C)CCSc1nc2ccccc2[nH]1", "Potency": "15.8 µM (active)"}, {"smiles": "Nc1nc(Cl)cc(NCCc2ccc(O)cc2)n1", "Potency": "14.1 µM (active)"}, {"smiles": "Cc1cccc(NC(=O)N2CCCCCC2)c1C", "Potency": "8.91 µM (active)"}, {"smiles": "O=C(CCl)Nc1ccc(N2CCCCCC2)cc1", "Potency": "15.8 µM (active)"}, {"smiles": "Cc1cccc(NC(=O)N2CCCCCC2)c1", "Potency": "11.2 µM (active)"}, {"smiles": "Clc1ccc(NCc2ccsc2)cc1", "Potency": "25.1 µM (active)"}, {"smiles": "Clc1ccc(CNc2ccccn2)cc1", "Potency": "15.8 µM (active)"}, {"smiles": "O=S(=O)(NCCc1ccccc1)c1ccc(Br)s1", "Potency": "31.6 µM (active)"}, {"smiles": "Cc1ccc(CNC(=O)c2nnn(-c3cccc(C)c3)c2N)cc1", "Potency": "17.8 µM (active)"}, {"smiles": "c1cc2cn[nH]c2cc1NC1CCCCCC1", "Potency": "15.8 µM (active)"}, {"smiles": "O=C1c2ccsc2SCCN1Cc1ccccc1Cl", "Potency": "14.1 µM (active)"}, {"smiles": "Cc1cccc(N(C(=O)Nc2ccccc2)C2=NCC(C)S2)c1", "note": "(centres undefined)", "Potency": "25.1 µM (active)"}, {"smiles": "Cc1ccccc1NCc1ccccc1O", "Potency": "15.8 µM (active)"}, {"smiles": "Cc1cc(C)n(Cc2ccccc2Cl)n1", "Potency": "12.6 µM (active)"}, {"smiles": "O=C(CO/N=C/c1ccc(OC(F)F)cc1)NC1CCCCCC1", "Potency": "11.2 µM (active)"}, {"smiles": "Cc1cc(C)n2nc(CC(=O)NC3CCCCCCC3)nc2n1", "Potency": "10 µM (active)"}, {"smiles": "CC(C)CCNC(=O)CN1N=C(c2ccc(Cl)cc2)CCC1=O", "Potency": "5.19 µM (active)"}, {"smiles": "CN(C)c1ccc(C(=S)N2CCCCCC2)cc1", "Potency": "25.1 µM (active)"}, {"smiles": "CCCCSC(=O)Nc1ccccc1", "Potency": "7.08 µM (active)"}, {"smiles": "Oc1ccc(C(=S)N2CCCCC2)cc1Cl", "Potency": "17.8 µM (active)"}, {"smiles": "CC1CCCC(NC(=O)COC(=O)c2ccc(N(C)C)cc2)C1C", "note": "(centres undefined)", "Potency": "7.08 µM (active)"}, {"smiles": "O=C(CSc1nnnn1C1CCCCC1)Nc1nc2c(s1)CCCC2", "Potency": "31.6 µM (active)"}]}]}
